# Screens (PubChem)
# Many of the other results were omitted from the sample, so hits are more common in it than they were.
# AMPAR-TARP mod – modulators of AMPA receptor GluA2-stargazin complexes. O88602+P19491. HEK293 GluA2+stargazin, membrane potential dye (FDSS), glutamate EC50; hits were called plate by plate, in both directions. calls only at 30 µM. 3.5% of 40,000 active;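 active = any of four per-well response measures lying three or more SD from its plate-wide compound average, in either direction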
# GIRK2 act – Activates human GIRK2-containing potassium channels | P48051 | AID 1259324 | HEK293 GIRK2/NPY4 cells, thallium flux fluorescence | 34,000 tested, under 10 active | activation (% efficacy), % for hits at 37.5 µM;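 active = primary screen hit, no activity in plain HEK293 cells, and in GIRK2-only cells above 5% efficacy rising with concentration; inactive = the rest, including fluorescent compounds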;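 note: efficacy is normalized control-subtracted fluorescence 15 s after thallium addition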
# Active calls of the source: *; i = inactive; / = not tested or not shown; + = active, no number.
SMILES,AMPAR-TARP mod,GIRK2 act
O=C(/C=C/c1cccs1)N1CCOC(c2ccc(C(F)(F)F)cc2)C1 (centres undefined),/,i
O=C(c1ccc(S(=O)(=O)N2CCOCC2)cc1)N(C(=O)N1CCCCC1)c1ccc(Cl)cc1,i,/
Cc1ccc(-n2nc3c(c2NC(=O)C(=O)NCc2ccco2)CSC3)c(C)c1,i,i
COc1ccc(NS(=O)(=O)c2cc(C)c(C)cc2C)cc1N1CCCC1=O,i,i
CCC/C(O)=C(\C#N)c1nc2ccccc2[nH]1,+,i
COc1cc2cc(CNc3ccc(C)cc3)c(=O)n(CC(=O)Nc3cccc(Cl)c3)c2cc1OC,i,i
COCCNS(=O)(=O)c1cc(N(C)S(=O)(=O)c2ccc(Cl)cc2)c(C)cc1C,i,/
COc1cc(OC)cc(C(=O)Nc2nnc(-c3ccc(OC)cc3OC)o2)c1,i,/
CCOC(=O)CC(=O)CSc1cc(C)c(C#N)c2nc3ccccc3n12,i,i
Cc1ccc(S(=O)(=O)NCCOc2ccc(-c3ccc(F)cc3)nn2)cc1C,+,i
COc1ccccc1-n1nnc(C(=O)Nc2ccc(NC(C)=O)cc2)c1C,i,i
O=C(NCCOc1ccc(F)cc1)c1c(F)cccc1Cl,+,i
COCC(C)(O)CNC(=O)c1nc2ccccc2s1 (centres undefined),i,i
CC(C)S(=O)(=O)c1cccc(C(=O)Nc2nc(-c3ccccc3)c(-c3ccccc3)s2)c1,i,i
CCSc1ccccc1C(=O)NCCn1cnc(-c2ccccc2)cc1=O,+,i
Cc1n[nH]c(C)c1S(=O)(=O)N1CCN(c2ccc3nnc(C4CC4)n3n2)CC1,+,i
CSc1nn(CC(=O)Nc2c(C)cccc2C)c(N)c1S(C)(=O)=O,+,i
CC(C)(C)c1cc(NC(=O)CSCc2ccccc2)n(CCO)n1,+,i
CCOC(=O)CN1CCN(c2nc3c(c(=O)[nH]c(=O)n3C)n2CCc2ccccc2)CC1,+,/
Cc1cccc(NC(=O)CSc2nc3nc(C)cc(C)c3c(=O)[nH]2)c1,i,/
Cc1ccc(C(CNC(=O)NC2CCCCC2)N2CCOCC2)cc1 (centres undefined),+,i
COc1ccc(C2(CNS(C)(=O)=O)CCCC2)cc1,i,i
COc1ccc(S(=O)(=O)CC(=O)N(Cc2ccccc2)Cc2ccccc2)cc1,i,i
C=CCn1c(SCc2nc(-c3ccc(Br)cc3)no2)nc2cc3c(cc2c1=O)OCO3,i,i
CCNC(=O)CSc1nc(-c2ccccc2)c(NC(=O)C(C)(C)Oc2ccc(Cl)cc2)s1,+,i
SMILES,AMPAR-TARP mod,GIRK2 act
O=C(CSc1nc(-c2ccccc2)[nH]c1S(=O)(=O)c1ccccc1)NC1CCCC1,i,i
COc1ccc(CCNC(=O)CC2CCCCN2S(=O)(=O)c2ccc(Cl)cc2)cc1 (centres undefined),+,/
CCCCNC(=O)c1sccc1S(=O)(=O)N1CCN(c2cc(C)ccc2C)CC1,/,i
O=S(=O)(Cc1cccc(F)c1)NCC(O)c1ccc(C(F)(F)F)cc1 (centres undefined),+,i
CC(=O)c1sc(=Nc2ccccc2Cl)n(CCCN2CCOCC2)c1C,+,i
COc1cn(CC(=O)NCc2ccccc2)c(CSc2nc(C)cc(C)n2)cc1=O,i,i
O=C(CC1CCCCN1S(=O)(=O)c1ccccc1)NC1CCCCC1 (centres undefined),+,/
CC(C)(C)S(=O)(=O)c1ccc2nn(CC(=O)Nc3ccc4c(c3)OCO4)c(=O)n2n1,i,i
CC(C)S(=O)(=O)c1ccc(C(=O)Nc2nc3ccc(Br)cc3s2)cc1,+,/
CC(C)N(C(=O)C(=O)c1c[nH]c2ccccc12)C(C)C,i,/
Cc1c(C)n2c3c(=O)n(CCN4CCCCC4)c(=O)n(C)c3nc2n1C1CCCC1,i,i
O=S(=O)(/C=C/c1ccccc1)N1CCC(COCc2ccc(Cl)cc2)CC1,i,i
CN1CCc2c(sc(NC(=O)c3ccc4ccccc4c3)c2-c2nc3ccccc3s2)C1,i,/
COc1ccccc1N1CCN(c2nnc(SC)s2)CC1,i,i
COc1ccc(Br)cc1C1SCCN1S(=O)(=O)c1cccc(C)c1 (centres undefined),+,/
CCOC(=O)c1ccc2c(c1)sc(=NC(=O)c1ccn(CC)n1)n2CCSC,/,i
COc1ccc(-c2nnc(NC(C)=O)o2)cc1OC,+,i
Cc1ccnc(NS(=O)(=O)c2ccc(NC(=O)c3nc(-c4cnccn4)no3)cc2)n1,i,i
Cc1cccc(-c2noc(-c3cn(CC(=O)Nc4ccc(C)c(C)c4)c4nc(C)ccc4c3=O)n2)c1,i,i
Cc1[nH]c(=O)[nH]c(=O)c1CC(=O)Nc1ccc(OC(F)(F)F)cc1,i,i
O=C(Nc1cccc([N+](=O)[O-])c1)c1ccc(=O)n(Cc2ccccc2F)c1,+,i
O=S(=O)(Oc1c(Cl)cc(Cl)c2cccnc12)N1CCCCCC1,i,/
COc1cn(CC(N)=O)c(CSc2nc(C)cc(C)n2)cc1=O,i,i
Cn1c(C2CC(=O)N(CCc3ccccc3)C2)nc2ccccc21 (centres undefined),i,/
COc1ccc(-c2nnc3ccc(OCCNC(=O)Nc4ccccc4C)nn23)cc1OC,+,i
SMILES,AMPAR-TARP mod,GIRK2 act
CCOc1cn(-c2ccc(F)cc2)nc1C(=O)NCCOC,i,i
O=C(Nc1ccc(Cl)cc1)N(CCCO)CC(O)Cn1c2ccccc2c2ccccc21 (centres undefined),+,i
c1ccc(-c2cc(-c3nc(-c4ccc5c(c4)OCO5)no3)[nH]n2)cc1,i,/
O=C(NCc1ccccc1)C1CCN(Cc2nncn2-c2ccccc2F)CC1,i,i
Cc1nc(NC(=O)Cn2c(-c3cnccn3)nc3ccccc32)sc1C(=O)N(C)C,i,i
COc1cccc(C(=O)Nc2ccc3nc(C)n(-c4ccc(C)cc4)c(=O)c3c2)c1,i,/
COc1ccc(-c2nnc(NC(=O)/C=C/c3ccccc3Cl)o2)cc1OC,i,i
Cc1ccc(NC(=O)C(C)N2C(=O)c3ccccc3S2(=O)=O)c(C)c1 (centres undefined),i,/
COCCN1COc2ccc3c(=O)c(Oc4ccc(C(=O)OC)cc4)c(C)oc3c2C1,i,i
CC(=O)N1CCc2c(sc(NC(=O)c3cc(C)n(C)n3)c2-c2nc3ccccc3s2)C1,+,i
CCOc1ccc(S(=O)(=O)NCCn2nc(-c3ccc(OC)cc3)ccc2=O)c(OCC)c1,i,/
COc1ccccc1C1(C(=O)N2CCC(c3cccs3)CC2)CCOCC1,+,i
O=C(Nc1ccc2ncsc2c1)c1ccc(S(=O)(=O)N2CCc3ccccc3C2)cc1,i,i
O=C(CCCn1nc(-c2ccc(Cl)cc2)ccc1=O)Nc1ccc2c(c1)OCCO2,+,i
COc1ccc(CNC(=O)CCC2=NS(=O)(=O)c3ccccc3N2)cc1OC,i,i
Cc1ccc(Cn2cc(C(=O)Nc3ccc(F)cc3F)ccc2=O)cc1,i,i
COc1ccccc1CCNC(=O)CC1CCCCN1S(=O)(=O)c1ccccc1 (centres undefined),i,/
CCC(=O)Nc1sc2c(c1-c1nc3ccccc3s1)CCN(Cc1ccccc1)C2,i,/
